# Laboratory results from PMC12280212.
# How the values were obtained:
# Actin, cytoplasmic 1 = Actin, cytoplasmic 1 (UniProt P60709); assay: cross-linking mass spectrometry
# Histone H2B type 1-N = Histone H2B type 1-N (UniProt Q99877); assay: cross-linking mass spectrometry
# Alpha-enolase = Alpha-enolase (UniProt P06733); assay: cross-linking mass spectrometry
# [1] = target: Heat shock cognate 71 kDa protein (UniProt P11142); assay: cross-linking mass spectrometry
# [2] = target: Heterogeneous nuclear ribonucleoprotein U (UniProt Q00839); assay: cross-linking mass spectrometry
# [3] = target: Protein disulfide-isomerase A6 (UniProt Q15084); assay: cross-link between two proteins; cross-linking mass spectrometry
# [4] = target: Voltage-gated monoatomic cation channel TMEM109 (UniProt Q9BVC6); assay: as above
# CD44 antigen = CD44 antigen (UniProt P16070); assay: cross-link between two proteins; affinity purification or IP with mass spectrometry; cross-linking mass spectrometry
# Chain of Glyceraldehyde-3-phosphate dehydrogenase, P04406 (P04406 whole entry): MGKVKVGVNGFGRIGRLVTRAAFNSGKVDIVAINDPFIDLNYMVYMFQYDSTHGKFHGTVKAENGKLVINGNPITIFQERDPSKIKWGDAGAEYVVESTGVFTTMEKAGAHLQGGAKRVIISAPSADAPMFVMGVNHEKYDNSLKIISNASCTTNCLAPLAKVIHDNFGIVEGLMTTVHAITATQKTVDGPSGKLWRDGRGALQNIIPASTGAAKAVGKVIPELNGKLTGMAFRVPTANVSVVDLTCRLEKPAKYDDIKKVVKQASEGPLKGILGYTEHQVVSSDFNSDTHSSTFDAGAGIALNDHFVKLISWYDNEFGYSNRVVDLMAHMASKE
# Chain of Alpha-enolase (P06733 whole entry): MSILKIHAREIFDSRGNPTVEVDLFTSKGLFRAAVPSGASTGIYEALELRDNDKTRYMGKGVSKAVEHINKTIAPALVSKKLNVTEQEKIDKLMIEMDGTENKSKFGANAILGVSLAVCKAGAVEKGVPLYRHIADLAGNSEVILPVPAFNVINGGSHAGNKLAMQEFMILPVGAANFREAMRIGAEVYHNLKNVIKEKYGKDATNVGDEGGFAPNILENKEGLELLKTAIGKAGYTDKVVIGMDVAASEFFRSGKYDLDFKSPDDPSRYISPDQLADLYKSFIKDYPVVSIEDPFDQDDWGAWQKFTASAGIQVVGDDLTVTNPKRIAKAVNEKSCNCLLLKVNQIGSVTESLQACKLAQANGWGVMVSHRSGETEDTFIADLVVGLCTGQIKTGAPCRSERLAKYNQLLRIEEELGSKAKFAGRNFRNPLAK
# Chain of Protein disulfide-isomerase, P07237 (P07237 whole entry): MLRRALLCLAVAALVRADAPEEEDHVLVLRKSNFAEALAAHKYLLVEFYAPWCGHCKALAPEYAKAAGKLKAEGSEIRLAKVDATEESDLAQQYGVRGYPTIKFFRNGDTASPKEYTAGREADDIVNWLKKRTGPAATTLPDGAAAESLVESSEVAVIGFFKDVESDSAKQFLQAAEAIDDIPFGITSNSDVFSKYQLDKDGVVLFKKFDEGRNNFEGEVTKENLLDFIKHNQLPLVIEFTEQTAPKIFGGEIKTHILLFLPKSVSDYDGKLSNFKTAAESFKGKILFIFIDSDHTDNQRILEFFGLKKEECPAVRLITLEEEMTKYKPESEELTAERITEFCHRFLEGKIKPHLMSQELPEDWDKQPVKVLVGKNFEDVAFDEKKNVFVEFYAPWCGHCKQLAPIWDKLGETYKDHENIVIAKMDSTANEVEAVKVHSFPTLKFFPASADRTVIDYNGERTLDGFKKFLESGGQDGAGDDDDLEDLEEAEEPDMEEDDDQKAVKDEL
# Chain of Protein disulfide-isomerase A6 (Q15084 whole entry): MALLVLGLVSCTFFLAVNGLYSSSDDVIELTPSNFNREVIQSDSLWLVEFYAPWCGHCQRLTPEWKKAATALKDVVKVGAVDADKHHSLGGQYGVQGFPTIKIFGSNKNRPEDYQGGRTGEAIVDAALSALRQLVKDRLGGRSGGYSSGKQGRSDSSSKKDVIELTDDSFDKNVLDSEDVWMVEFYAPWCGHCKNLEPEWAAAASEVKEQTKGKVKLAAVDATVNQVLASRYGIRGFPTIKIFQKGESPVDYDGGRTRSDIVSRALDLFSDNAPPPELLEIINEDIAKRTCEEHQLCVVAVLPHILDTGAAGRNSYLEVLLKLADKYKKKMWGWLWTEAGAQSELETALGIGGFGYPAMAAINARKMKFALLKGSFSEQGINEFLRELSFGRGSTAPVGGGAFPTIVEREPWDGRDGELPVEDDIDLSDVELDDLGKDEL
# Chain of Heterogeneous nuclear ribonucleoprotein U (Q00839 whole entry): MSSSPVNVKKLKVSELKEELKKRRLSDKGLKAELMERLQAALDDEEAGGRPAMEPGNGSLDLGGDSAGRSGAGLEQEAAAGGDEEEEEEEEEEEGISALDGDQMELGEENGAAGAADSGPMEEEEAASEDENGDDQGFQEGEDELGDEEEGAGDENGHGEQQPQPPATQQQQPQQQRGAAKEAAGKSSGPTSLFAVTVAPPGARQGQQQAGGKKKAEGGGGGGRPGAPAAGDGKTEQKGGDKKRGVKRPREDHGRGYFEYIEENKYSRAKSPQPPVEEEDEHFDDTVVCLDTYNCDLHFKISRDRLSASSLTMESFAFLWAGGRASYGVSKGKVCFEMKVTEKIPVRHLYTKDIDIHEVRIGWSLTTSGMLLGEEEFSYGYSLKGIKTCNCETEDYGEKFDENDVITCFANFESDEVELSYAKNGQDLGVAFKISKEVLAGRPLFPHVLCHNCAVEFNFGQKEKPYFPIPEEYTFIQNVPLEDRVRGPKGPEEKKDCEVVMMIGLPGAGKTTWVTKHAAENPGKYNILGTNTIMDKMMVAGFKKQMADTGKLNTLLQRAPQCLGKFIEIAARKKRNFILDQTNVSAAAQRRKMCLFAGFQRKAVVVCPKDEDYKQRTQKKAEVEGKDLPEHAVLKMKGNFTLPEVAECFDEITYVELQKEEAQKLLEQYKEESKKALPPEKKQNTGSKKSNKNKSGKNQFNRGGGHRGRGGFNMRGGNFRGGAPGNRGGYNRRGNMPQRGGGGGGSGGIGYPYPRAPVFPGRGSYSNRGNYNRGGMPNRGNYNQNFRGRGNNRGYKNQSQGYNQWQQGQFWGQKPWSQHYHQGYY
# Chain of Voltage-gated monoatomic cation channel TMEM109 (Q9BVC6 whole entry): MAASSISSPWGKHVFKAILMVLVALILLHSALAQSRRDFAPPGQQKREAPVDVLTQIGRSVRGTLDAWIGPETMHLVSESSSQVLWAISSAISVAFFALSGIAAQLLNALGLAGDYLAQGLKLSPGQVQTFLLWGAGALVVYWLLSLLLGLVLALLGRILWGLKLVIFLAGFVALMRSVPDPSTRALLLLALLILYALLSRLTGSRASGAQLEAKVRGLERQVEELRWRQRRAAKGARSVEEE
substance,measurement,setting,value
"High mobility group protein B1, P09429",listed as a hit,"Actin, cytoplasmic 1",yes
same,listed as a hit,Histone H2B type 1-N,yes
"Glyceraldehyde-3-phosphate dehydrogenase, P04406",listed as a hit,Alpha-enolase,yes
"Tubulin beta chain, P07437",listed as a hit,[1],yes
"Heterogeneous nuclear ribonucleoprotein A1, P09651",listed as a hit,[2],yes
"Protein disulfide-isomerase, P07237",listed as a hit,[3],yes
"Transmembrane protein 43, Q9BTV4",listed as a hit,[4],yes
"Annexin A6, P08133",listed as a hit,CD44 antigen,yes
